The supplement of paper PMC8728848
Only a selection was taken, and the strongest signals are over-represented in it overall.

Experiments:
Assay in all cases: glycan array binding signal (z-score within array); higher = stronger binding
Settings in all cases: glycan notation: IUPAC condensed, linker removed
[1] = molecular target: Fuc(a1-2)Gal(b1-3)GalNAc(b1-3)Gal
In short: (§1)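 Glycan array binding is given as a within-array Z-score, which can be read as non-binding when negative. The arrays, 3228 of them, came from the Consortium for Functional Glycomics database and were retained only where the protein sequence was available. Z-scores were averaged across arrays of the same protein sequence at different concentrations or buffers and across linkers.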

[2] = molecular target: Fuc(a1-2)Gal(b1-4)[Fuc(a1-3)]GlcNAc
In short: as §1

[3] = molecular target: Fuc(a1-2)[Gal(a1-3)]Gal(b1-4)[Fuc(a1-3)]GlcNAc
In short: as §1

[4] = molecular target: Gal(b1-3)[Fuc(a1-4)]GlcNAc(b1-3)Gal(b1-4)GlcNAc
In short: as §1

[5] = molecular target: Gal(b1-3)[Fuc(a1-4)]GlcNAc(b1-3)Gal(b1-4)[Fuc(a1-3)]GlcNAc
In short: as §1

Gal3S(b1-4)Glc = molecular target: Gal3S(b1-4)Glc
In short: as §1

Gal3S(b1-4)Glc6S = molecular target: Gal3S(b1-4)Glc6S
In short: as §1

Gal3S(b1-4)GlcNAc = molecular target: Gal3S(b1-4)GlcNAc
In short: as §1

Gal3S(b1-4)GlcNAc6S = molecular target: Gal3S(b1-4)GlcNAc6S
In short: as §1

Gal3S6S(b1-4)GlcNAc = molecular target: Gal3S6S(b1-4)GlcNAc
In short: as §1

Gal6S(b1-4)GlcNAc = molecular target: Gal6S(b1-4)GlcNAc
In short: as §1

[6] = molecular target: GlcNAc(a1-3)Gal(b1-4)GlcNAc
In short: as §1

[7] = molecular target: GlcNAc(b1-3)[GlcNAc(b1-6)]GalNAc
In short: as §1

[8] = molecular target: GlcNAc(b1-4)[GlcNAc(b1-6)]GalNAc
In short: as §1

[9] = molecular target: Man(a1-2)Man(a1-3)[Man(a1-2)Man(a1-6)]Man(a1-6)[Man(a1-3)[Man(a1-6)]Man(a1-6)]Man(b1-4)GlcNAc(b1-4)GlcNAc
In short: as §1

Neu5Ac(a2-3)GalNAc = molecular target: Neu5Ac(a2-3)GalNAc
In short: as §1

[10] = molecular target: Neu5Ac(a2-3)GalNAc(b1-4)GlcNAc
In short: as §1

[11] = molecular target: Neu5Ac(a2-3)[GalNAc(b1-4)]Gal(b1-4)Glc
In short: as §1

Neu5Ac(a2-6)Gal(b1-4)Glc = molecular target: Neu5Ac(a2-6)Gal(b1-4)Glc
In short: as §1

[12] = molecular target: Neu5Gc(a2-3)Gal(b1-4)[Fuc(a1-3)]GlcNAc
In short: as §1

Fuc(b1-3)GlcNAc = molecular target: Fuc(b1-3)GlcNAc
In short: as §1

Gal(a1-3)Gal(b1-4)GlcNAc = molecular target: Gal(a1-3)Gal(b1-4)GlcNAc
In short: as §1

Gal(a1-3)GalNAc = molecular target: Gal(a1-3)GalNAc
In short: as §1

[13] = molecular target: Gal(b1-4)GlcNAc(b1-3)GalNAc
In short: as §1

[14] = molecular target: GlcNAc(b1-2)Gal(b1-3)GalNAc
In short: as §1

[15] = molecular target: GlcNAc(b1-4)GlcNAc(b1-4)GlcNAc
In short: as §1

[16] = molecular target: Neu5Ac(a2-3)Gal(b1-3)GalNAc
In short: as §1

[17] = molecular target: Neu5Ac(a2-3)Gal(b1-3)[Neu5Ac(a2-3)Gal(b1-4)]GlcNAc
In short: as §1

[18] = molecular target: Neu5Ac(a2-3)Gal(b1-4)[Fuc(a1-3)]GlcNAc(b1-3)Gal(b1-4)[Fuc(a1-3)]GlcNAc(b1-3)Gal(b1-4)[Fuc(a1-3)]GlcNAc
In short: as §1

[19] = molecular target: Neu5Ac(a2-8)Neu5Ac(a2-8)Neu5Ac
In short: as §1

[20] = molecular target: Neu5Gc(a2-3)Gal(b1-3)[Fuc(a1-4)]GlcNAc
In short: as §1

Neu5Gc(a2-3)Gal(b1-4)Glc = molecular target: Neu5Gc(a2-3)Gal(b1-4)Glc
In short: as §1

Row | Binder | glycan array binding signal (z-score) [1] | glycan array binding signal (z-score) [2] | glycan array binding signal (z-score) [3] | glycan array binding signal (z-score) [4] | glycan array binding signal (z-score) [5] | glycan array binding signal (z-score) (Gal3S(b1-4)Glc) | glycan array binding signal (z-score) (Gal3S(b1-4)Glc6S) | glycan array binding signal (z-score) (Gal3S(b1-4)GlcNAc) | glycan array binding signal (z-score) (Gal3S(b1-4)GlcNAc6S) | glycan array binding signal (z-score) (Gal3S6S(b1-4)GlcNAc) | glycan array binding signal (z-score) (Gal6S(b1-4)GlcNAc) | glycan array binding signal (z-score) [6] | glycan array binding signal (z-score) [7] | glycan array binding signal (z-score) [8] | glycan array binding signal (z-score) [9] | glycan array binding signal (z-score) (Neu5Ac(a2-3)GalNAc) | glycan array binding signal (z-score) [10] | glycan array binding signal (z-score) [11] | glycan array binding signal (z-score) (Neu5Ac(a2-6)Gal(b1-4)Glc) | glycan array binding signal (z-score) [12] | glycan array binding signal (z-score) (Fuc(b1-3)GlcNAc) | glycan array binding signal (z-score) (Gal(a1-3)Gal(b1-4)GlcNAc) | glycan array binding signal (z-score) (Gal(a1-3)GalNAc) | glycan array binding signal (z-score) [13] | glycan array binding signal (z-score) [14] | glycan array binding signal (z-score) [15] | glycan array binding signal (z-score) [16] | glycan array binding signal (z-score) [17] | glycan array binding signal (z-score) [18] | glycan array binding signal (z-score) [19] | glycan array binding signal (z-score) [20] | glycan array binding signal (z-score) (Neu5Gc(a2-3)Gal(b1-4)Glc)
1 | MAL (Maackia amurensis) (protein) SDELSFTINNFMPNQGDLLFQGVATVSPTGVLQLTSEENGQPLEYSVGRVLYTAPVRIWDSTTGAVASFSTSFTFVVKAARGASDGLAFFLAPPDSQIPSGSVSKYLGLFNNSNSDSSNQIVAVEFDTYFGHSYDPWDPNYRHIGIDVNGIESIKTVQWDWINGGVAFATITYLAPNKTLIASLVYPSNQTSFIVAASVDLKEILPEWVRVGFSAATGAPKAVETHDVRSWSFTSTLEANSPADVDN | -0.382 | 0.544 | -0.348 | -0.428 | -0.272 | 4.98 | 4.51 | 4.96 | 5.35 | 0.345 | -0.066 | -0.353 | -0.374 | -0.221 | -0.305 | -0.392 | -0.416 | -0.394 | 0.057 | -0.371 | – | – | – | – | – | – | – | – | – | – | – | –
2 | Siglec-G (Mus musculus), Q80ZE3 (protein) MSLLLFLLSFLLDGPQGQMESYFLQVQRIVKAQEGLCIFVPCSFSSPEGKWLNRSPLYGYWFKGIRKPSLSFPVATNNKDKVLEWEARGRFQLLGDISKKNCSLLIKDVQWGDSTNYFFRMERGFERFSFKEEFRLQVEALTQKPDIFIPEVLEPGEPVTVVCLFSWTFNQCPAPSFSWMGDAVSFQESRPHTSNYSVLSFIPGLQHHDTELTCQLDFSRMSTQRTVRLRVAYAPRSLAISIFHDNVSVPDLHENPSHLEVQQGQSLRLLCTADSQPPATLSWVLEDQVLSWSSPVGSRTLALELPWVKAGDSGHYTCQAENRLGSQQHTLDLSVLYPPQDLRVTVSQANRTVLEILRNAISLPVLEGQSLCLVCVTYSNPPANVSWAWVTQTLIPIQSSEPGVLELPLVQREHEGEFTCAAQNPLGAQRISLSLSVHYPPQMSSPSCSWEAKGLHCNCSSRAWPAPSLRWRLGEGLLEGNSSNASFTVTFSSLGPWVNSSLSLLQELGPSLWLSCESWNTHGAQTTSVLLLPDKDSATAFSKGAVLGFGITALLALCLIVVIVKTLQKKGTQEEPSRPKLSRGSTILDYINVVPKTRSLARNWKAEPDAPSRSSPLDTHFPKPKKKQKDPHFTYPGCPDPTSSSQVPVSENNPEELHYAALNFSRLRLQETQDPQDTYSDYTEVRVH | -0.186 | – | – | – | – | – | – | – | – | – | – | – | – | – | – | – | – | – | – | – | 1.54 | -0.064 | -0.268 | -0.134 | -0.21 | -0.138 | 0.414 | 0.903 | 1 | 1.22 | 0.241 | -0.022
